# Data taken from the OligoGym collection.
# Tests used:
# Test in all cases: pooled miR-30 sensor sort-seq; sequence = guide strand
# Details in all cases: shRNA
# XAGE5 = molecular target: XAGE5
# XAGE3 = molecular target: XAGE3
# XCL2 = molecular target: XCL2
# XKR5 = molecular target: XKR5
# YARS = molecular target: YARS
# YWHAG = molecular target: YWHAG
# ZBTB8A = molecular target: ZBTB8A
# ZDHHC6 = molecular target: ZDHHC6
# ZMAT5 = molecular target: ZMAT5
# ZNF169 = molecular target: ZNF169
# ZNF512B = molecular target: ZNF512B
# ZNF583 = molecular target: ZNF583
# ZNF550 = molecular target: ZNF550
# ZNF592 = molecular target: ZNF592
# ZNF548 = molecular target: ZNF548
# ZNF836 = molecular target: ZNF836
# Note: reference of the scale not given here.
sequence,measurement,setting,value
TTGGTGGTTCTTCTTGTTGAGG,sensor-assay potency score (higher = more potent),XAGE5,-1.63
TGATCTTCTTCTCTCTCCTGAC,sensor-assay potency score (higher = more potent),XAGE3,-1.05
ATAATCTCAGTCCATGAGGGTG,sensor-assay potency score (higher = more potent),XCL2,-1.29
TGGCATTTTAAATTGTTCTGAT,sensor-assay potency score (higher = more potent),XAGE3,-0.221
TTTAAGTCAAATATCTTAGATA,sensor-assay potency score (higher = more potent),XAGE3,-0.923
TTCTCTAATAAATATAGTGTAT,sensor-assay potency score (higher = more potent),XKR5,-1.07
TGATCTTAGACACATTTCCTGT,sensor-assay potency score (higher = more potent),XKR5,-0.718
CAAGTCGTAAACATCGTCTTGG,sensor-assay potency score (higher = more potent),XAGE5,-0.817
TGCTAACTGGCAGTCGCTGGGT,sensor-assay potency score (higher = more potent),XCL2,-0.761
TCTGCTAACTGGCAGTCGCTGG,sensor-assay potency score (higher = more potent),XCL2,-0.99
TTGATTCTGCTAACTGGCAGTC,sensor-assay potency score (higher = more potent),XCL2,-0.401
TTTCAGTTGGTGGTTCTTCTTG,sensor-assay potency score (higher = more potent),XAGE5,-0.699
TATCTGTGAAGTCTGAGGCTAG,sensor-assay potency score (higher = more potent),XKR5,0.0293
TCATCTTCTCTCTTCTGACCAG,sensor-assay potency score (higher = more potent),XAGE5,-0.307
TAGGCACTTGAATCTCAGCTGC,sensor-assay potency score (higher = more potent),XAGE5,-0.239
TGCACCCTGATCTTCTTCTCTC,sensor-assay potency score (higher = more potent),XAGE3,-0.916
TTCAGTTGGTGGTTCTTCTTGT,sensor-assay potency score (higher = more potent),XAGE5,0.414
TTAGGCACTTGAATCTCAGCTG,sensor-assay potency score (higher = more potent),XAGE5,0.649
TATGTGAGACTTCACTCCCTAC,sensor-assay potency score (higher = more potent),XCL2,-0.968
TCACACAGGTCCTCCTATGTGA,sensor-assay potency score (higher = more potent),XCL2,-0.506
TCTCTCTCCTGACCAGGTGCAG,sensor-assay potency score (higher = more potent),XAGE3,-1.38
TTGAGTCTCAGCTGCACCCTGA,sensor-assay potency score (higher = more potent),XAGE3,-0.3
TAAATTACCAGTGAGACACTGC,sensor-assay potency score (higher = more potent),XKR5,0.68
TCTTGATTCTGCTAACTGGCAG,sensor-assay potency score (higher = more potent),XCL2,-0.712
TAGTGTGTACTCTTTGCTGAGC,sensor-assay potency score (higher = more potent),YARS,-0.796
TTGAATAGCCAAGTGCAGGGAG,sensor-assay potency score (higher = more potent),YARS,0.352
TTAAGTTTTCTTTTCATCTGAA,sensor-assay potency score (higher = more potent),YWHAG,0.563
TAAACCATAAGGATGAATGAGA,sensor-assay potency score (higher = more potent),YWHAG,-0.514
TTTTTAATGGACTCTTTCCTTG,sensor-assay potency score (higher = more potent),ZBTB8A,-0.893
TTCTGCAGTGATGTGAACGTGG,sensor-assay potency score (higher = more potent),ZDHHC6,0.312
TATTCTTGAAACACCTTCTATA,sensor-assay potency score (higher = more potent),ZDHHC6,-0.715
ATCTCGGAACATGTCGTACCAG,sensor-assay potency score (higher = more potent),ZMAT5,-1.24
ATATTGTCTGAGGAGCTGCGAG,sensor-assay potency score (higher = more potent),ZNF169,-1.34
TTTCGTAACTGTCACAAGCTTT,sensor-assay potency score (higher = more potent),ZNF512B,-0.797
TTGACTAAGATGTACCTCTTGA,sensor-assay potency score (higher = more potent),ZNF583,0.141
ATGAGTTCTGAGCTGCATCTGA,sensor-assay potency score (higher = more potent),ZNF550,-0.453
TTTAGAACTCTCTTTAGTGGGC,sensor-assay potency score (higher = more potent),ZNF592,0.465
TTGAGGTTGAAGATTCCAGAGT,sensor-assay potency score (higher = more potent),ZNF550,-1.04
TTCTCTGTCCTCTGTGTCCCTG,sensor-assay potency score (higher = more potent),ZNF548,-0.777
TTTCTTTTGTGGTTCATGCTTA,sensor-assay potency score (higher = more potent),ZNF583,0.129
TTTCTTTTCTACATAGACTTTC,sensor-assay potency score (higher = more potent),ZNF583,-0.596
TTGTGGAGGTCTGTCTCCGGTG,sensor-assay potency score (higher = more potent),ZNF550,-1.27
ATTCATGGAGAACATCTGCTGA,sensor-assay potency score (higher = more potent),ZNF550,-0.38
TTCACTAGTGTGAACTGTCTGA,sensor-assay potency score (higher = more potent),ZNF548,0.39
ATTCATAAGACCTTTCTCCTGT,sensor-assay potency score (higher = more potent),ZNF548,0.892
AATTCCATTGTGCTCAACCAGG,sensor-assay potency score (higher = more potent),ZNF548,-1.53
TTTTTTACATTCTTTACACTGA,sensor-assay potency score (higher = more potent),ZNF583,0.132
TGCTGCATGAGGTACGACCTGC,sensor-assay potency score (higher = more potent),ZNF550,-0.586
TTGAGCTCTGGCTAAAGGCTTT,sensor-assay potency score (higher = more potent),ZNF550,-0.685
TATATCAAAGATTGTATCCTGG,sensor-assay potency score (higher = more potent),ZNF583,0.513
TGCTGTATGAGTTCTGAGCTGC,sensor-assay potency score (higher = more potent),ZNF550,0.178
TTTCATTCCAGTGTGAACCCTC,sensor-assay potency score (higher = more potent),ZNF550,0.423
TTGTTGAAGACCATTTCACAGG,sensor-assay potency score (higher = more potent),ZNF592,-0.934
TTCGGTAACTTTTCTTTTGTGG,sensor-assay potency score (higher = more potent),ZNF583,0.115
TTTACCTTTCTGCATTTCCAAA,sensor-assay potency score (higher = more potent),ZNF550,-1.66
TTTTCTACATAGACTTTCCTAT,sensor-assay potency score (higher = more potent),ZNF583,-0.369
TAATGTGGTCTTTCTCCGCTTC,sensor-assay potency score (higher = more potent),ZNF592,-0.0177
TGATGCAGCAACACTGTGGGGG,sensor-assay potency score (higher = more potent),ZNF592,0.194
TATAACTAAGATGTCTTGCTCC,sensor-assay potency score (higher = more potent),ZNF583,0.322
TTGAACTCCAAAGCTTCCCCGA,sensor-assay potency score (higher = more potent),ZNF592,-0.465
TTGTCCTCTGGAAATGTGCAGC,sensor-assay potency score (higher = more potent),ZNF592,-0.92
TCTGTCACCTAGTGAAACCAGA,sensor-assay potency score (higher = more potent),ZNF550,-0.609
TTTTACATTCTTTACACTGATA,sensor-assay potency score (higher = more potent),ZNF583,-0.826
TTCTCCAACATCACTTTCCTGT,sensor-assay potency score (higher = more potent),ZNF583,0.0692
TACCTCTTGACTTCCCAGCTGG,sensor-assay potency score (higher = more potent),ZNF583,0.168
TTCGACATTGACTACACTCATA,sensor-assay potency score (higher = more potent),ZNF550,-1.1
TAACCTCTGACACTCCTACAGA,sensor-assay potency score (higher = more potent),ZNF548,-0.754
TTCTTCATATGTCTCTTGCTTT,sensor-assay potency score (higher = more potent),ZNF583,-0.61
TTCATGGAGAACATCTGCTGAT,sensor-assay potency score (higher = more potent),ZNF550,0.0411
ATTCTCTCTAGTCTCCATGGGC,sensor-assay potency score (higher = more potent),ZNF592,-0.404
TGTCTCACTAGGGTGGACCTTC,sensor-assay potency score (higher = more potent),ZNF548,-0.0557
TCAACAAATGAATAGCTGCAGG,sensor-assay potency score (higher = more potent),ZNF548,-0.782
TTCTGCACGAACAAGAGTGGGC,sensor-assay potency score (higher = more potent),ZNF592,-0.174
TTTGTCATGCTCTCGTCCCCTT,sensor-assay potency score (higher = more potent),ZNF592,-0.419
TTGAAGACCATTTCACAGGAGC,sensor-assay potency score (higher = more potent),ZNF592,-0.241
TTAGTGACACTAGCCACTCTTT,sensor-assay potency score (higher = more potent),ZNF592,-0.994
TTTTGTCTGAAGATCTTGCCAC,sensor-assay potency score (higher = more potent),ZNF836,0.166
